Many of the other results were omitted from the sample, so hits are more common in it than they were.
Pf apPOL block: Pf-apPOL inhibitors, biochemical, fluorescence | Plasmodium falciparum apicoplast DNA polymerase (apPOL) | Recombinant Pf-apPOL, molecular beacon fluorescence, 1.5 h | inhibition, % at 10 µM | actives 0.25% (n = 210,000)
mHTT-CaM PPI inh: mutant huntingtin-calmodulin interaction inhibitors – biochemical, AlphaScreen, primary screen; actives 3.6% (n = 190,000); AID 1671202, 2021; AlphaScreen His-mHTT/GST-CaM binding, luminescence; P42858; inhibition, % at 15 µM;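 further: 0% = both proteins with DMSO and 100% = one protein alone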
Starred values were filed as active, the others as inactive; x = not tested or not shown. No stated cut-off is given here; in the data, active means inhibition above about 50%; inactive means the rest.

SMILES	Pf apPOL block	mHTT-CaM PPI inh
O=C(Nc1ccccc1F)c1ccc2nc(-c3ccco3)c(-c3ccco3)nc2c1	3	-1
COc1ccc(Cc2cnc(NC(=O)c3ccc(N4CCOCC4)c([N+](=O)[O-])c3)s2)cc1	-3	5
Cc1ccc2[nH]cc(CCN3CC(C(=O)Nc4cc(Cl)ccc4C)CC3=O)c2c1 (stereo unspecified)	-4	49
CC1CC(N(C(=O)c2ccccc2Cl)c2ccccc2)c2ccccc2N1 (stereo unspecified)	-3	98*
CC(=O)N1CCN(C(=O)c2c(C(C)C)nn(-c3ccc(C)cc3)c2C(C)C)CC1	-1	11
O=C(NCc1ccncc1)C(=O)Nc1ccc(Cl)c(Cl)c1	-3	5
COc1ccc(CNC(=O)c2cccc(N3CCNC(c4ccccc4)C3)n2)c(OC)c1 (stereo unspecified)	-4	97*
Cc1nc2c(C(=O)NCc3ccco3)cnn2c(C)c1Cc1cccc(Cl)c1	-5	31
O=C(Nc1ccccc1-c1nc2ccccc2[nH]1)c1ccccc1F	5	34
COc1cccc(CNS(=O)(=O)c2ccc3[nH]c4c(c3c2)CCCCC4)c1	-7	73*
Cc1onc(-c2ccccc2Cl)c1C(=O)Nc1cccc(-c2cn3cccnc3n2)c1	-6	16
COc1ccc(OC)c(CNc2ccc([N+](=O)[O-])cc2C)c1	5	51*
O=[N+]([O-])c1ccc(OCCOc2cccc3cccnc23)cc1	0	2
COc1cccc(C2C3=C(Nc4ncnn42)c2ccccc2OC3c2ccccc2Cl)c1 (stereo unspecified)	-8	58*
CCCN(CCO)CC1CC=CCC1 (stereo unspecified)	1	-7
CC(=O)N1CCc2nc3cc(-c4ccccc4Cl)[nH]n3c(=O)c2C1	2	-2
COc1cc(OC)cc(C2=N/C(=C\c3ccc(Cl)c(Cl)c3)C(=O)O2)c1	-1	1
Cc1ccc(S(=O)(=O)N=C2C=C(N3CCOCC3)C(=O)c3ccccc32)cc1	1	84*
COc1ccc(CC(=O)Nc2ccc3ncnc(N4CCCCC4)c3c2)cc1Cl	1	55*
O=C(CN1C(=O)C(c2ccc(F)cc2)=NC12CCCC2)Nc1ccc(Cl)cc1	-7	11
OC(CN1CCN(c2ccccn2)CC1)c1ccc2c(c1)OCO2 (stereo unspecified)	-1	3
CS(=O)c1ccc(C(=O)O)s1 (stereo unspecified)	-4	3
COc1ccc(C2=NN(CC(=O)NCc3ccccn3)C(=O)CC2)cc1	-17	25
CN1CC2c3ccccc3OC(c3ccc4c(c3)OCO4)C2([N+](=O)[O-])O1 (stereo unspecified)	x	96*
Cc1cccc(C(=O)N2CCc3c(c(C(=O)NCc4ccc(F)cc4)nn3C)C2)c1	-10	73*
SMILES	Pf apPOL block	mHTT-CaM PPI inh
Cc1cc(C(=O)NC2CC(=O)N(Cc3ccccc3)C2)n[nH]1 (stereo unspecified)	-6	-9
COc1cc(C=CC(=O)c2c(-c3ccccc3)c3cc(Cl)ccc3[nH]c2=O)cc(OC)c1OC	1	100*
O=C(O)c1[nH]c2ccccc2c1CC(=O)N1CCN(c2ccc([N+](=O)[O-])cc2)CC1	-3	7
O=C(CCCc1ccccc1)Nc1cccc([N+](=O)[O-])c1	-4	4
O=C(NCCc1csc(-c2ccc(F)cc2)n1)c1ccc2nsnc2c1	-12	2
N#Cc1c(Cl)nsc1-c1ccc(Cl)cc1Cl	-3	8
Cc1c(C(C)(C)C)sc(=NS(=O)(=O)c2cccc([N+](=O)[O-])c2)n1C	-4	29
COc1ccc(N2C(=O)C3CCCN3C2c2ccccc2C)cc1 (stereo unspecified)	33	4
O=C(CCC1CCCN(C(=O)Nc2ccc(F)cc2)C1)N1CCC2(CC1)OCCO2 (stereo unspecified)	-6	-7
Cc1cc(C)n(-c2nn3c(=O)c4ccccc4nc3c3ccccc23)n1	12	-9
Cc1nc2c(C(=O)NCc3cccnc3)cnn2c(C)c1Cc1cccc(Br)c1	-9	58*
O=S(=O)(NCCCCCc1nc2ccccc2[nH]1)c1ccc(Cl)c(Cl)c1	-4	66*
COc1cccc2c1OC(c1cccc(Cl)c1)N1N=C(c3ccco3)CC21 (stereo unspecified)	-28	12
COc1ccccc1C1C2=C(CC(C)(C)CC2=O)Nc2nc(-c3cccc(Cl)c3)nn21 (stereo unspecified)	-3	70*
COc1ccc(N=C2C(=O)N3c4c(cc(C)cc42)C(C)=CC3(C)C)cc1	2	72*
CCCc1[nH]nc2c1C(c1ccc(C(F)(F)F)cc1)C(C#N)=C(N)O2 (stereo unspecified)	6	9
Cc1nc2c(C(=O)NC3CCCC3)c[nH]n2c(=O)c1Cc1ccc(Cl)cc1	9	55*
CSc1cccc(-c2nnc(NC(=O)Cc3cccc4ccccc34)o2)c1	2	-14
Cc1cccc(C(=O)NCC2CCCO2)c1 (stereo unspecified)	-3	-1
COC(=O)C1CN(Cc2ccc(F)cc2)CCS(=O)(=O)N1Cc1ccc(F)cc1 (stereo unspecified)	-7	18
Cn1nnc2c(N3CCN(C(=O)C4c5ccccc5Oc5ccccc54)CC3)ncnc21	-1	58*
CN1CCc2cc(C(CNS(=O)(=O)c3ccc(Cl)s3)N3CCOCC3)ccc21 (stereo unspecified)	-12	99*
Cc1ccc(C2=NNC3(S2)C(=O)Nc2ccccc23)cc1 (stereo unspecified)	1	99*
Cc1onc(-c2ccccc2)c1NC(=O)Nc1ccc(Oc2ncnc3cc(Cl)ccc23)nc1	3	x
Cc1cccc(-c2nc(Cn3ccnc3)no2)c1	-1	-8
SMILES	Pf apPOL block	mHTT-CaM PPI inh
COc1ccc(Cl)cc1N(CC(=O)N(Cc1ccccc1)Cc1ccccc1)S(C)(=O)=O	-6	65*
CCCCN(CC)S(=O)(=O)c1ccc(C(=O)Nc2nnc(C)o2)cc1	-13	22
O=C(NCC1CCN(C(=O)Oc2ccccc2)CC1)C(=O)NCC(F)(F)F	-6	-6
N#CCOc1ccccc1/C=C1\Sc2ccccc2C1=O	-4	-2
COc1ccc2c(c1)C(C)(C)C1(C=Cc3cc([N+](=O)[O-])ccc3O1)N2C (stereo unspecified)	-2	70*
COc1ccc(S(=O)(=O)CCC(=O)Nc2nc(-c3ccccc3)c(C(C)=O)s2)cc1	0	0
COc1cccc(C(=O)Nc2c3c(nn2-c2ccc(C)cc2)CS(=O)(=O)C3)c1OC	-1	3
COc1ccc(CC(=O)N2CCc3ccccc3C2)cc1	-5	4
COc1ccc(O)c(C(=O)CC(=O)c2ccccc2C)c1	-10	62*
CC(C)N1CCN(C(=O)c2cn3ccnc(-c4ccc(F)cc4)c3n2)CC1	-6	-1
CCCOc1ccc(N2C(=O)C3C(C2=O)C2(C)CC3(C)CC2=O)cc1 (stereo unspecified)	-2	5
Cc1ccc(C)c(NC(=O)CCc2ccc3cc[nH]c3c2)c1	-4	6
CCCCN(CCCNC(=O)CC(C(=O)N1CCc2ccccc21)n1ccnc1)c1ccccc1 (stereo unspecified)	-6	77*
O=C(c1ccc(F)c(F)c1)N1CCC2(CC1)NC(=O)N(Cc1ccccc1Cl)C2=O	-3	1
CCCN1CCN(c2ncc3c(n2)CCNC3)CC1	-4	-4
COc1ccc(-c2c3c(=O)n(C)c(=O)n(C)c3cn2Cc2ccccc2)cc1	24	25
CN1CCCc2cc(C(CNC(=O)C34CC5CC(CC(C5)C3)C4)N3CCCC3)ccc21 (stereo unspecified)	5	34
Cc1ccc(NC(=O)CCN2CCN(C/C=C/c3ccccc3)CC2)cc1	-10	42
